Most compounds without a hit are left out; they make up all but 10% or so of the library.
Six1-Eya2 blk = qHTS Assay for Inhibitors of the Six1/Eya2 Interaction; Homeobox protein SIX1 (Homo sapiens) + Protein phosphatase EYA2 (Homo sapiens), …; AlphaScreen GST-Six1/His-Eya2 binding, biochemical; hits give low values; activity change, % (test concentration not listed); 360,000 compounds, 0.56% hits; AID 651725, 2012; in the data active = activity change below about -65%; inconclusive = mostly about -30% to -63%
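Compounds are tested against tagged Six1 and Eya2 proteins bridged by glutathione donor and nickel acceptor beads; after a one-hour incubation at 37 °C without light, AlphaScreen emission is recorded.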
BAZ2B block = qHTS Assay for Inhibitors of BAZ2B; Bromodomain adjacent to zinc finger domain protein 2B (Homo sapiens), Q9UIF8; AlphaScreen BAZ2B-H3K14Ac peptide displacement; Potency, µM (doses to about 114 µM), usual class: inhibitors; 360,000 compounds, 4.4% hits; AID 504333, 2011; also: nearly all actives have a fitted effect of over 60% in size
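Compounds, titrated to a top concentration of 110 uM, were incubated 30 min at room temperature with preformed BAZ2B/acetyl-K14 H3 peptide complex (50 nM each). Proximity signal was measured by AlphaScreen after 20 min with beads.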
JMJD2A Tudor inh = qHTS Assay for Inhibitors of JMJD2A-Tudor Domain | Lysine-specific demethylase 4A (Homo sapiens), O75164 | AlphaScreen JMJD2A-Tudor / H3K4me3 peptide binding | Potency, µM (titrated, usually from 114 µM), usual class: inhibitors | 390,000 compounds, 4.4% hits | AID 504339, 2011; also: nearly all actives have a fitted effect of over 50% in size
CtBP-E1A inh = qHTS Assay for Inhibitors of the CtBP/E1A Interaction. CtBP / adenovirus E1A interaction (AlphaScreen). AlphaScreen GST-E1A/His-CtBP binding, 1536-well; hits give low values. activity change, % (test concentration not listed). 340,000 compounds, 0.49% hits. AID 651724, 2012; in the data active = activity change below about -65%; inconclusive = mostly about -30% to -63%
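AlphaScreen with 125 nM GST-E1A and 125 nM His-CtBP (5X stocks) in Tris pH 8.0, 300 mM NaCl, BSA, Tween 20, TCEP. Compounds preincubated 2 h at 37 deg C, then glutathione donor/nickel acceptor beads added for 1 h at 37 deg C in dark.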
HP1b chromo inh = HTS for Inhibitors of HP1-beta Chromodomain Interactions with Methylated Histone Tails | Chromobox protein homolog 1 (Homo sapiens), P83916 | AlphaScreen HP1-beta / biotin-H3K9me3 peptide binding | Potency, µM (series often up to 114 µM), most hits filed as inhibitors | 390,000 compounds, 0.56% hits; also: nearly all actives have a fitted effect of over 70% in size
Target sequence (P83916 whole entry, looked up): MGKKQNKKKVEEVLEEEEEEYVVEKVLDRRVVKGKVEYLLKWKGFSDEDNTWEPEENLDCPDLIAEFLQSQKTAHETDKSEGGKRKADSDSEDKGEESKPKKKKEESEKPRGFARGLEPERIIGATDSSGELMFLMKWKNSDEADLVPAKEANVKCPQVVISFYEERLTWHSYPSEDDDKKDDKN
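Compound inhibition of the preformed complex between 50 nM HP1-beta and 50 nM biotinylated H3K9me3 peptide was read by AlphaScreen. Buffer was PBS pH 7.4 with 0.01% Tween-20. Incubations ran 30 min at room temperature, with 10 ug/mL donor/acceptor beads.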
G9a inh = qHTS Assay for Inhibitors of Histone Lysine Methyltransferase G9a | Histone-lysine N-methyltransferase EHMT2 (Homo sapiens), Q96KQ7 | G9a H3K9 monomethylation, AlphaScreen, 2 h | Potency, µM (titrated, usually from 102 µM), most hits filed as inhibitors | 350,000 compounds, 8.8% hits; also: nearly all actives have a fitted effect of over 75% in size
Target sequence (Q96KQ7 913-1193 limits assumed): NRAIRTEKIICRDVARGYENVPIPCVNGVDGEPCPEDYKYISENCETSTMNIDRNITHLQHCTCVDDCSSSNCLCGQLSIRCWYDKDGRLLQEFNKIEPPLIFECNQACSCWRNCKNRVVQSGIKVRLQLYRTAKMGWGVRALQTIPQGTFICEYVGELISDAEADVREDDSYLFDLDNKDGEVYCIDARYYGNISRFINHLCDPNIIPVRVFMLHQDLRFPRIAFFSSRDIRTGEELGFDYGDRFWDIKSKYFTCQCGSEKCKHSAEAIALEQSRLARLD
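AlphaScreen detection with an anti-monomethyl H3K9 antibody quantified product after a 2 h room-temperature reaction containing 500 nM biotinylated H3K9 peptide, 20 µM SAM and 20 nM enzyme, which had been preincubated 15 min with compound.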
Of the large screens only hits and unclear results are named; the others gave an inactive call. Unless noted, calls follow the shape of the dose curve; as a rule, active = well fitted inhibition curve with a large enough effect; inconclusive = small, poorly fitted or top-dose-only effect; inactive = no such curve, though single readings can be large or run the other way.

Cc1ccc(-n2nc3c(c2NC(=O)c2ccco2)CS(=O)C3)c(C)c1 (stereo not drawn)	G9a inh 14µM
COCCCc1cc(F)c(S(=O)(=O)N2CCN(S(=O)(=O)c3ccc4c(c3)OCCO4)CC2)cc1F	none (no result: Six1-Eya2 blk, BAZ2B block, CtBP-E1A inh, HP1b chromo inh, G9a inh)
CC(C)CCNC(=O)CCn1c(=O)c2cccn2c2cccnc21	none (no result: Six1-Eya2 blk, CtBP-E1A inh)
CCOC(=O)c1ccc(NC(=O)COc2ccccc2CNC2CCCC2)cc1	none (no result: G9a inh)
CCOC(=O)C1=CCN(S(=O)(=O)c2ccc(F)cc2)C1c1ccc(F)cc1 (stereo not drawn)	none (no result: BAZ2B block, JMJD2A Tudor inh, HP1b chromo inh, G9a inh)
Oc1cncc(-c2cccnc2)c1	none
COc1cccc(C(=O)N/N=C/c2ccc(OC)c(COc3ccccc3C(N)=O)c2)c1	Six1-Eya2 blk inconclusive, CtBP-E1A inh inconclusive
CC(=O)Oc1ccc2c(c1)Oc1cc(OC(C)=O)ccc1C21OC(=O)c2ccccc21	Six1-Eya2 blk -82
CCC(Sc1ncccc1C(=O)O)C(=O)N1CCOCC1 (stereo not drawn)	BAZ2B block inconclusive, JMJD2A Tudor inh 5.6µM, G9a inh inconclusive
Cc1ccc(OCC(=O)N/N=C\c2ccc(-c3cccc(C(=O)O)c3)o2)c(C)c1	Six1-Eya2 blk inconclusive, BAZ2B block inconclusive, G9a inh 35µM
COC(=O)c1ccc(NC(=O)N2CCc3c([nH]c4ccccc34)C2c2ccc(C)cc2)cc1 (stereo not drawn)	BAZ2B block inconclusive, JMJD2A Tudor inh inconclusive (no result: Six1-Eya2 blk, CtBP-E1A inh)
CCOC(=O)c1c(C)oc2c1c1c(c3ccccc32)OCN(CCCC(=O)O)C1	BAZ2B block inconclusive, JMJD2A Tudor inh inconclusive, G9a inh 8.9µM
Cc1cccc(N(CC(=O)NCCC2=CCCCC2)S(C)(=O)=O)c1C	none
CC1CN(C(c2ccco2)c2sc3ncnn3c2O)CC(C)O1 (stereo not drawn)	G9a inh 40µM
Cc1c(C(=O)N(CCC#N)c2ccccc2)sc2nc3n(c(=O)c12)CCCC3	none
CN(C(=O)CSc1nc2ccc(NC(=O)c3cccs3)cc2s1)c1ccccc1	none (no result: Six1-Eya2 blk, CtBP-E1A inh)
C[N+](C)(C)CCCN(Cc1ccc2c(c1)OCO2)C(=O)NC1CCCCC1	JMJD2A Tudor inh inconclusive, G9a inh 50µM (no result: CtBP-E1A inh)
CCc1cc(C(c2ccccn2)N2CCN(C)CC2)c(NC(=O)c2ccccc2)s1 (stereo not drawn)	JMJD2A Tudor inh inconclusive, G9a inh 40µM
CC(OC(=O)c1ccc(Cl)nc1)C(=O)NC1CCCC1 (stereo not drawn)	none
Cn1c(=O)c2c(nc(NN=C3CCCC3)n2C)n(C)c1=O	BAZ2B block inconclusive, G9a inh 39.8µM (no result: CtBP-E1A inh)
OC(c1ccc(F)cc1)c1nc(-c2cccs2)cs1 (stereo not drawn)	none (no result: BAZ2B block, JMJD2A Tudor inh, HP1b chromo inh, G9a inh)
Cc1cccc(Nc2nnc(-c3ccc(C)c(S(=O)(=O)N4CCN(C)CC4)c3)c3ccccc23)c1	BAZ2B block inconclusive, G9a inh 18µM (no result: Six1-Eya2 blk, CtBP-E1A inh)
COc1ccc(-c2nc3ccccn3c2Nc2ccccc2C)cc1	JMJD2A Tudor inh 56.2µM, HP1b chromo inh inconclusive (no result: Six1-Eya2 blk, BAZ2B block, CtBP-E1A inh, G9a inh)
COc1ccc(S(=O)(=O)N/N=C(/C)c2ccc(Cl)cc2)cc1	none
CC1CC(C)CN(C(=O)CSc2nnc(N)s2)C1 (stereo not drawn)	none (no result: G9a inh)
CCOC(=O)C1(C)CCCN1C(=O)c1cccc2ccccc12 (stereo not drawn)	none (no result: BAZ2B block, JMJD2A Tudor inh, HP1b chromo inh, G9a inh)
Cc1ccc2ccc3ccc(C)nc3c2n1	none (no result: G9a inh)
CC(=C/C(=O)O)/C=C/c1ccco1	G9a inh 40µM
COc1ccc2c(C)cc(SCC(=O)Nc3ncc(Cl)cc3Cl)nc2c1	G9a inh 25µM
O=C(CN1CCN(CCN2C(=O)c3cccc4cccc(c34)C2=O)CC1)c1ccc(F)cc1	G9a inh 1.6µM
COc1ccc(C(C)=O)cc1CSc1nnc(Nc2ccc(C)cc2)s1	Six1-Eya2 blk inconclusive, G9a inh 10µM
CC(=NNC(=S)SCc1ccccc1)c1ccccn1	JMJD2A Tudor inh 20µM (no result: BAZ2B block, G9a inh)
C=CCC1NS(=O)(=O)OCC1NC(=O)OCC(Cl)(Cl)Cl (stereo not drawn)	none

Assay outcomes: PubChem BioAssay, National Center for Advancing Translational Sciences (NCATS)
